# Assay results: PubChem BioAssay (EPA / NIEHS)
# Inconclusive results are not listed. The source made the active and inactive calls. Rule for the calls: active = hit-call score of the fitted dose curve at least 0.9, where 1 is the maximum; inconclusive = response in the unintended direction; inactive = score below 0.9.
# Assays:
# [1] = molecular target: guinea pig Sigma Receptor, Non-selective Binding, SIGMAR1 (gene 100135589) (UniProt Q60492); assay: NVS_OR_gSIGMA_NonSelective: NovaScreen (NVS) Nuclear Receptor Binding Assay for guinea pig Sigma Receptor, Non-selective Binding (AID 2283367)
# Procedure, shortened: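 Radioligand displacement on guinea pig brain membranes, read by filter-based scintillation counting 1 h after dosing. Loss of signal versus DMSO; initial duplicate single-point screen at 25 uM, actives followed in concentration series.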
# [2] = molecular target: human Adenosine Transporter (Adot), SLC29A1 (gene 2030) (UniProt Q99808); assay: NVS_TR_hAdoT: NovaScreen (NVS) Transporter Assay for human Adenosine Transporter (Adot) (AID 2283368)
# Procedure, shortened: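 U937-derived membranes, cell-free radioligand binding, filter scintillation 1 h after dosing. 25 uM duplicate screen; hits (e.g. 30% inhibition) run in concentration-response up to 50 uM; loss of signal versus DMSO.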
# [3] = molecular target: human Norepinephrine Transporter (NET), SLC6A2 (gene 6530) (UniProt P23975); assay: NVS_TR_hNET: NovaScreen (NVS) Transporter Assay for human Norepinephrine Transporter (NET) (AID 2283377);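 for AC50: displacement of radioligand from human NET seen as loss of scintillation signal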
# Procedure, shortened: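 Cell-free radioligand binding using CHO-derived membrane protein expressing human NET, read by filter scintillation counting 1 h after dosing; loss of signal vs DMSO. Initial duplicate screen at 25 uM, actives retested in concentration series.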
# [4] = test system: rat Norepinephrine Transporter (NET), gene 83511; assay: NVS_TR_rNET: NovaScreen (NVS) Transporter Assay for rat Norepinephrine Transporter (NET) (AID 2283373)
# Procedure, shortened: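 Rat forebrain membranes; radioligand binding measured by filter-based scintillation counting 1 hour after dosing. Loss of specific binding versus DMSO baseline scored; primary screen in duplicate at 25 uM, actives followed up in concentration series.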
# [5] = molecular target: human Dopamine Transporter (DAT), SLC6A3 (gene 6531) (UniProt Q01959); assay: NVS_TR_hDAT: NovaScreen (NVS) Transporter Assay for human Dopamine Transporter (DAT) (AID 2283374);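 note: activity means loss of bound radioligand signal relative to DMSO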
# Procedure, shortened: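 Cell-free radioligand displacement binding at human DAT, 1 h after dosing, with filtration and scintillation counting. Primary screen in duplicate at 25 uM, actives then in concentration series. Loss of bound signal versus DMSO scored.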
# [6] = molecular target: rat Serotonin Transporter (SERT), Slc6a4 (gene 25553) (UniProt P31652); assay: NVS_TR_rSERT: NovaScreen (NVS) Transporter Assay for rat Serotonin Transporter (SERT) (AID 2283375)
# Procedure, shortened: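 Radioligand displacement, filter scintillation readout; rat forebrain membrane prep, 1 h post-dose. Single-conc 25 uM duplicate screen, then concentration-response on actives. Loss of signal vs DMSO baseline.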
# [7] = test system: guinea pig Dopamine Transporter (DAT), gene 100714898; assay: NVS_TR_gDAT: NovaScreen (NVS) Transporter Assay for guinea pig Dopamine Transporter (DAT) (AID 2283369);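 note: active compounds lower bound radioligand signal relative to DMSO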
# Procedure, shortened: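 Cell-free striatal membrane prep (guinea pig), 2 h exposure, filtration + scintillation readout of radioligand binding. Single-point 25 uM duplicate; actives rerun singleton, top conc 50 uM.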
# [8] = molecular target: Peroxisome proliferator-activated receptor gamma (Homo sapiens) (UniProt P37231); assay: NVS_NR_hPPARg: NovaScreen (NVS) Nuclear Receptor Binding Assay for human Peroxisome Proliferator-activated Receptor gamma (PPARg) (AID 2283370)
# Procedure, shortened: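 FP read-out, 2 h post-dose, cell-free extracted receptor protein. Signal loss vs DMSO negative control = binding activity. Single-conc duplicate HTS at 25 uM; concentration-response follow-up for actives.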
# [9] = molecular target: mouse Estrogen Receptor alpha (Era), Esr1 (gene 13982) (UniProt P19785); assay: NVS_NR_mERa: NovaScreen (NVS) Nuclear Receptor Binding Assay for mouse Estrogen Receptor alpha (Era) (AID 2283378);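 note: hit means loss of bound radioligand signal relative to DMSO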
# Procedure, shortened: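 Filter scintillation counts of bound radioligand, measured 18 h post-dose, gave the readout; decreased signal relative to DMSO controls indicated displacement from mouse Era. Primary screen ran in duplicate at 25 uM; active chemicals were retested across concentrations.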
# [10] = molecular target: human Serotonin Transporter (SERT), SLC6A4 (gene 6532) (UniProt P31645); assay: NVS_TR_hSERT: NovaScreen (NVS) Transporter Assay for human Serotonin Transporter (SERT) (AID 2283372)
# Procedure, shortened: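 Radioligand binding to native SERT in human platelet membranes, read by filter-based scintillation counting 1 h after dosing. Primary screen in duplicate at 25 uM; actives followed up in concentration series; loss of signal versus DMSO baseline.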
# Chain of human Adenosine Transporter (Adot), SLC29A1 (gene 2030) (Q99808 whole entry, looked up): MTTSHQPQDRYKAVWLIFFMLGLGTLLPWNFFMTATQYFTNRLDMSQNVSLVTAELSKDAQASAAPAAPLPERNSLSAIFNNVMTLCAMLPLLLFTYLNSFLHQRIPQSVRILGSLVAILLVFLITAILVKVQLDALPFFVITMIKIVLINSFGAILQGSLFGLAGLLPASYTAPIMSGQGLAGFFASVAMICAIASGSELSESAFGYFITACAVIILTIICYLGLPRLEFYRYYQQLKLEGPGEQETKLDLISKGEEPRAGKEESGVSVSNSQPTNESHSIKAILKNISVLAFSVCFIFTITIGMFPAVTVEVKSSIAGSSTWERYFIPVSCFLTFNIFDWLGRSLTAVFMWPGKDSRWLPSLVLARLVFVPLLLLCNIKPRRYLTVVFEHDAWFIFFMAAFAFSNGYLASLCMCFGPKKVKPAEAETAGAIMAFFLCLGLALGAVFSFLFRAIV
# Chain of mouse Estrogen Receptor alpha (Era), Esr1 (gene 13982) (P19785 whole entry, looked up): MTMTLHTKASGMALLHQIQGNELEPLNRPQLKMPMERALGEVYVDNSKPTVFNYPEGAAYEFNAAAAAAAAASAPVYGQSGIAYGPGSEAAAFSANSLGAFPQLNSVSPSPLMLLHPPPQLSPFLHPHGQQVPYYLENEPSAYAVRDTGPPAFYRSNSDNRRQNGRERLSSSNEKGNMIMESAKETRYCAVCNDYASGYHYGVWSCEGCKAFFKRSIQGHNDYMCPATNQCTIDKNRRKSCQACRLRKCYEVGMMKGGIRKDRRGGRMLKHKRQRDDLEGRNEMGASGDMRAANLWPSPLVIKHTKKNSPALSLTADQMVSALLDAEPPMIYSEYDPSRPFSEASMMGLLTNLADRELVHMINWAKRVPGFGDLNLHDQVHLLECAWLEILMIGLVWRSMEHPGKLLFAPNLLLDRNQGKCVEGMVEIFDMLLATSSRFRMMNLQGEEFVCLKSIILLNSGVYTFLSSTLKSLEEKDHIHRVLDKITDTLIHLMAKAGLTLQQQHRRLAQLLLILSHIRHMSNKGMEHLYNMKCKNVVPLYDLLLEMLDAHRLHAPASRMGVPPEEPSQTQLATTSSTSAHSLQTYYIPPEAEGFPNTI
# Chain of human Serotonin Transporter (SERT), SLC6A4 (gene 6532) (P31645 whole entry, looked up): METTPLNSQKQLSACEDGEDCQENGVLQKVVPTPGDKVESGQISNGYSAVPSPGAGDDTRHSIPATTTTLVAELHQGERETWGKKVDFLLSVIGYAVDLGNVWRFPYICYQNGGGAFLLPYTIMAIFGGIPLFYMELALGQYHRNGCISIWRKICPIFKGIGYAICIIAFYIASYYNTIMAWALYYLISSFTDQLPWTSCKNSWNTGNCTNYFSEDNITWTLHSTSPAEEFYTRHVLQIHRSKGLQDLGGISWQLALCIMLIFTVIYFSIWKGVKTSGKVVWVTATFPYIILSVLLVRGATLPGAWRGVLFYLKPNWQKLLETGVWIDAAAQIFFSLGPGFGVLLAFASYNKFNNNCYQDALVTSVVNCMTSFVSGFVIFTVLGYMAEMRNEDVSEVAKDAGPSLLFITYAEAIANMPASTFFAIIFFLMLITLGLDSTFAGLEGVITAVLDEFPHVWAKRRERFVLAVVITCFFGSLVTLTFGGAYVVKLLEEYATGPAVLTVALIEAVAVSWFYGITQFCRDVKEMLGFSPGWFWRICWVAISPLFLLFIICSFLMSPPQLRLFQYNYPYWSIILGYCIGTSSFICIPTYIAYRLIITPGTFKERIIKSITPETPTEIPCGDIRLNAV
# Chain of human Norepinephrine Transporter (NET), SLC6A2 (gene 6530) (P23975 whole entry, looked up): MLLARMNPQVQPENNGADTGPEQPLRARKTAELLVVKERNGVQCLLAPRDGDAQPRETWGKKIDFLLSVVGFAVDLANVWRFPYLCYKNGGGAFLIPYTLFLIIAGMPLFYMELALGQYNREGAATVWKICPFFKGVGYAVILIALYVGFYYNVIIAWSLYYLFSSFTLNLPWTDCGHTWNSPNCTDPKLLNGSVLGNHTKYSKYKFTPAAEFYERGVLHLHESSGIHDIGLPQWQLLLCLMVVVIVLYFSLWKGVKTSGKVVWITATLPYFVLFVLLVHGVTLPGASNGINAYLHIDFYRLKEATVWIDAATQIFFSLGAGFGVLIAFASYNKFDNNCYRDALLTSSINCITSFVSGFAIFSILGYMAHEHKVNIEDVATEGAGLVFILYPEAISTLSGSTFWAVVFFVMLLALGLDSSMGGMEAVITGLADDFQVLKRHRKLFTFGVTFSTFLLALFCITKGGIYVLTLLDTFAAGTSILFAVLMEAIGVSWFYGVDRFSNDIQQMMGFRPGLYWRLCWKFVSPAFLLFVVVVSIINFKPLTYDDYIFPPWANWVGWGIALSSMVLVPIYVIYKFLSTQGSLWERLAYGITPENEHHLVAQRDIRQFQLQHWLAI
# Chain of guinea pig Sigma Receptor, Non-selective Binding, SIGMAR1 (gene 100135589) (Q60492 whole entry, looked up): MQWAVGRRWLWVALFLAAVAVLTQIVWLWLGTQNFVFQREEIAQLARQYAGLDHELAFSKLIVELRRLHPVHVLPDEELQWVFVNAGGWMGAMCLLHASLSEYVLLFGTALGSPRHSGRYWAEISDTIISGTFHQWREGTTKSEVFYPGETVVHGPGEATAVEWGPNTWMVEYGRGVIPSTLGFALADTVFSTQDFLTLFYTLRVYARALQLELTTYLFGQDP
# Chain of Peroxisome proliferator-activated receptor gamma (Homo sapiens) (P37231 whole entry, looked up): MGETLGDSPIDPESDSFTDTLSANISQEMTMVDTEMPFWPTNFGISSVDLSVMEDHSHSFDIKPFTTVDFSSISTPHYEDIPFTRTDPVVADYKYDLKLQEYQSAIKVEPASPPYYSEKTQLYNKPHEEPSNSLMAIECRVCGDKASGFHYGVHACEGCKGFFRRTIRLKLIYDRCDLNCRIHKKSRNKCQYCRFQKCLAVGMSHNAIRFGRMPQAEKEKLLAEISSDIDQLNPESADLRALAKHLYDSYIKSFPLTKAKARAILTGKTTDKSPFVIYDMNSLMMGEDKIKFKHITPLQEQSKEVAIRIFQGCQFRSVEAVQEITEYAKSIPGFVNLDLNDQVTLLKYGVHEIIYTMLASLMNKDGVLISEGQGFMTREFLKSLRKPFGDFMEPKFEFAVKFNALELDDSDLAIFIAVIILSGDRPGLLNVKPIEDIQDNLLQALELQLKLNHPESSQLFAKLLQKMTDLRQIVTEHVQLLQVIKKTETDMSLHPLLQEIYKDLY
# Chain of rat Serotonin Transporter (SERT), Slc6a4 (gene 25553) (P31652 whole entry, looked up): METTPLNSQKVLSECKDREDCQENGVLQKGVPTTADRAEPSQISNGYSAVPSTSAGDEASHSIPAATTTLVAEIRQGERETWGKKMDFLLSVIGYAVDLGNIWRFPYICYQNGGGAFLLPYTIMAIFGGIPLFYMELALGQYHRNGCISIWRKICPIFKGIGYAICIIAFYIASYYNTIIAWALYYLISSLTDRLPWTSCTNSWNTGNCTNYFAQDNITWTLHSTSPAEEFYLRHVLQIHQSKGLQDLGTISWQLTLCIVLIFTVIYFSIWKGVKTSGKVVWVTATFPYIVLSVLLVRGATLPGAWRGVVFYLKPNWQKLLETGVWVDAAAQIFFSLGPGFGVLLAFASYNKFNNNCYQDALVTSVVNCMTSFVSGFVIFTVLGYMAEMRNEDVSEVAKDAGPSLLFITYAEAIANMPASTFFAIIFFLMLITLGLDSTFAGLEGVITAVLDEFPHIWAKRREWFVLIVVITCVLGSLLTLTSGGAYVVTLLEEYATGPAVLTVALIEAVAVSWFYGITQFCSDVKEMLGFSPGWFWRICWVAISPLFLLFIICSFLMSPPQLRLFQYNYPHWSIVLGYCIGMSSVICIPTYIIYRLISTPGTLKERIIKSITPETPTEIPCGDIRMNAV
# Chain of human Dopamine Transporter (DAT), SLC6A3 (gene 6531) (Q01959 whole entry, looked up): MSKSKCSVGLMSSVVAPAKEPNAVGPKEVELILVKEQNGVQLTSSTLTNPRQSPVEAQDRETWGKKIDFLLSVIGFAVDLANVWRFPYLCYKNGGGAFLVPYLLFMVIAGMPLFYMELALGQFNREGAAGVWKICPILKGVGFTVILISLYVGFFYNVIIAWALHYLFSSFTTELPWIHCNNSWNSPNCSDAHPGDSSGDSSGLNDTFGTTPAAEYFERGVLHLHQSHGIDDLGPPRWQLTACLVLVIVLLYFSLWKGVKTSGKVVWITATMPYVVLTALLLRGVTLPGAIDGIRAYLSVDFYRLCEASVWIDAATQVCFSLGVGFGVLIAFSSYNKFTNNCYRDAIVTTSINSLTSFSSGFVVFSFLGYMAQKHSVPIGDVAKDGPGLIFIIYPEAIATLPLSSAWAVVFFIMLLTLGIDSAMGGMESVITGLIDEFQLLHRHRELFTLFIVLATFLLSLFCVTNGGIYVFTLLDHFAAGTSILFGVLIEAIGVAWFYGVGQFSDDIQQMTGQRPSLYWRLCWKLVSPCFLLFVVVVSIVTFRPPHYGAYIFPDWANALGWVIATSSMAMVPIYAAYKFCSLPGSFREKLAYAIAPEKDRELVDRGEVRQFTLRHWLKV
compound,measurement,setting,value
Cc1nc(C)nc(N2C[C@@H](C)N(c3ccnc([C@@H](C)O)n3)[C@@H](C)C2)n1,AC50,[1],3.21 µM (active)
c1cc(-c2ccncc2)ccn1,outcome,[2],inactive
Nc1nc(N)c2nc(CNc3ccc(C(=O)N[C@@H](CCC(=O)O)C(=O)O)cc3)cnc2n1,outcome,[2],inactive
same,outcome,[3],inactive
Oc1ccc2c(c1)OC[C@@H](N1CCC(O)(c3ccc(F)cc3)CC1)[C@H]2O,outcome,[1],inactive
same,outcome,[4],inactive
same,AC50,[5],12.5 µM (active)
same,outcome,[6],inactive
Cc1cccc([N+](=O)[O-])c1C,outcome,[1],inactive
Cc1ccc(C(C)C)c(O)c1,outcome,[1],inactive
same,outcome,[7],inactive
CCCCC(CC)COC(=O)CC(C(=O)OCC(CC)CCCC)S(=O)(=O)O (stereo unspecified),AC50,[2],19.1 µM (active)
same,AC50,[7],20.6 µM (active)
same,AC50,[8],0.221 µM (active)
same,AC50,[5],8.14 µM (active)
same,AC50,[3],10.2 µM (active)
CC=Cc1ccc(O)c(OC)c1,AC50,[7],16.6 µM (active)
same,outcome,[8],inactive
same,AC50,[5],8.8 µM (active)
Oc1ccc2ccccc2c1N=Nc1ccccc1,outcome,[1],inactive
same,outcome,[8],inactive
C[C@]12C=CC(=O)C=C1CC[C@@H]1[C@@H]2C(=O)C[C@@]2(C)[C@H]1CC[C@]2(O)C(=O)CO,AC50,[2],14.1 µM (active)
same,outcome,[8],inactive
CCCCCCCCCCCCCO,outcome,[8],inactive
Cc1c(C(=O)O)c(O)cc2c1C(=O)c1c(O)c([C@@H]3O[C@H](CO)[C@@H](O)[C@H](O)[C@H]3O)c(O)c(O)c1C2=O,outcome,[7],inactive
same,outcome,[5],inactive
same,outcome,[6],inactive
CCOc1ccc2c(c1)C(C)=CC(C)(C)N2,AC50,[1],16.4 µM (active)
same,outcome,[8],inactive
same,outcome,[3],inactive
COc1ccc(S(=O)(=O)N2C(=O)[C@@](c3ccccc3OC)(N3C[C@H](O)C[C@H]3C(=O)N(C)C)c3cc(Cl)ccc32)c(OC)c1,AC50,[7],25 µM (active)
same,outcome,[8],inactive
same,outcome,[5],inactive
same,AC50,[3],41.6 µM (active)
NC(=O)Cn1c(=O)cc(CCN2CCN(c3nccc4sccc34)CC2)c2ccc(F)cc21,AC50,[1],2.1 µM (active)
Cc1ccccc1Cl,AC50,[1],15.7 µM (active)
same,outcome,[9],inactive
CCCCc1ccc2c(n1)[C@@H](c1ccc(OC)cc1C[C@H](C)C(=O)O)[C@H](C(=O)O)[C@H]2c1ccc2c(c1)OCO2,AC50,[8],5.46 µM (active)
CCOC(=O)CCC(=O)OCC,AC50,[7],6.93 µM (active)
same,outcome,[10],inactive
same,outcome,[5],inactive
same,outcome,[9],inactive
Cc1oc(-c2ccccc2)nc1CCOc1cccc2c1ccn2CCC(=O)O,AC50,[1],11 µM (active)
same,AC50,[8],2.27 µM (active)
CCc1c(C(=O)NN2CCCCC2)nn(-c2ccc(Cl)cc2Cl)c1-c1ccc(Br)cc1,outcome,[7],inactive
same,AC50,[5],6.88 µM (active)
Cc1nc(-c2ccc3c(c2)CCN(CCC2CCC(NC(=O)/C=C/c4ccc(F)cc4)CC2)CC3)no1 (stereo unspecified),AC50,[1],1.03 µM (active)
same,AC50,[10],0.068 µM (active)
same,AC50,[6],0.201 µM (active)
CCCCCCC(=O)OCC,outcome,[1],inactive
same,outcome,[9],inactive
Cc1cccc(C)c1O,outcome,[8],inactive
FC(F)(F)C(F)(F)C(F)(F)C(F)(F)C(F)(F)C(F)(F)CCI,AC50,[1],3.3 µM (active)
Nc1ccc(S(=O)(=O)c2ccc(N)cc2)cc1,AC50,[7],25 µM (active)
same,AC50,[5],3.85 µM (active)
same,outcome,[3],inactive
CN1CCN(Cc2cc(-c3ccc4[nH]c(=O)oc4c3)co2)[C@@H](c2ccc(F)cc2)C1,AC50,[1],5.66 µM (active)
same,AC50,[7],5.69 µM (active)
same,AC50,[10],3.37 µM (active)
same,AC50,[5],1.99 µM (active)
same,AC50,[6],2.52 µM (active)
same,AC50,[3],12.7 µM (active)
same,AC50,[9],5.79 µM (active)
CNC(=O)[C@H]1O[C@@H](n2cnc3c(NCc4cc(Cl)ccc4OCc4cc(C)no4)ncnc32)[C@H](O)[C@@H]1N,AC50,[1],9.75 µM (active)
CCCCCCCCCCCC(=O)OC,outcome,[8],inactive
CC(C)(C)c1cc(O)c(C(C)(C)C)cc1O,AC50,[1],5.75 µM (active)
same,outcome,[3],inactive
same,outcome,[9],inactive
O=[N+]([O-])C(CO)(CO)CO,outcome,[10],inactive
O=C(N[C@@H](Cc1ccccc1)[C@@H](O)C(=O)N1C[C@@H](O)[C@@H](O)C1)c1cc2cc(Cl)ccc2[nH]1,outcome,[10],inactive
C=CCOC(=O)c1ccccc1C(=O)OCC=C,AC50,[4],25 µM (active)
